Several values for one entry are separate records, joined by “and”; a condition that tells them apart may be missing. Equal entries are not always repeated. Records with an inconclusive call do not appear. Where a structure was tested more than once in an assay, its records may differ in their call. Activity calls are given as the source filed them. Unless noted, the call rests on the fitted dose curve; in most records, active means well fitted curve in the direction sought with a large enough effect; inconclusive means small, poorly fitted or top-dose-only effect, or another doubt; inactive means no such curve, though single readings can be large; an effect the other way counts as inactive or inconclusive.

Assay [1] deals with Protein phosphatase 1D (Homo sapiens) (UniProt O15297). The assay is described as follows: RapidFire Mass Spectrometry qHTS Assay for Modulators of WT P53-Induced Phosphatase 1 (WIP1) (AID 1347424). Further: series mostly up to about 63 µM. Put shortly: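 RapidFire MS readout of dephosphorylated VEPPL-S-QETFS product, with 1 uM isotope-labelled peptide standard. Reaction: 10 nM WIP1, 2 uM phosphopeptide substrate, 5 min, room temperature, after 1 h compound preincubation; stopped with 0.5% formic acid.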
Protein phosphatase 1D (Homo sapiens), sequence (O15297 whole entry, looked up): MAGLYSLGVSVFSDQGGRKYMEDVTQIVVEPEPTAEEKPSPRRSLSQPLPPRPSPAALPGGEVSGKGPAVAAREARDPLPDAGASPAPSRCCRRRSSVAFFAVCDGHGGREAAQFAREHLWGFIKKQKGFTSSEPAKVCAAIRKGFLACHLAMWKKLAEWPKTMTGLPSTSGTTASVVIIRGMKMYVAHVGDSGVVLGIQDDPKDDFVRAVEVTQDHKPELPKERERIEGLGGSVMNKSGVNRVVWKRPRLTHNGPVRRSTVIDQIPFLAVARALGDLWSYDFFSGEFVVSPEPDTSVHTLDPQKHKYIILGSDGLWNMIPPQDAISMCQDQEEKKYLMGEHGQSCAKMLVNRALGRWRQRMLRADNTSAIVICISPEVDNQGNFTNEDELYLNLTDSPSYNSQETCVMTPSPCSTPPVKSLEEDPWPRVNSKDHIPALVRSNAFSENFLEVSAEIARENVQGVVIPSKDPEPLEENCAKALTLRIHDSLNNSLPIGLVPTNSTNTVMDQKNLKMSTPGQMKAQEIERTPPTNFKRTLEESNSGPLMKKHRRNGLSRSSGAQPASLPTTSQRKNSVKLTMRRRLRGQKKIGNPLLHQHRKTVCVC
Background: qHTS replaces the single test concentration by a dilution series.

The target is the same in assay [2]. The assay can be described thus: Rhodamine-PBP qHTS Assay for Modulators of WT P53-Induced Phosphatase 1 (WIP1) (AID 1347425). The method, boiled down: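 5 nM WIP1 + 10 uM Rh-PBP, 50 mM Tris pH 7.5, 30 mM MgCl2, 1 mM TCEP, 0.1 mM EGTA, BSA; cpds pinned, 1 hr RT; + 10 uM phosphopeptide; fluorescence 1-min reads x 11 min; delta = f1 - f0.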
Assay [3] in a line: Primary qHTS for inhibitors of La Crosse Virus (LACV) - induced cell death in SH-SY5Y cells (AID 1508616).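 Further: top concentration of the series differs between compounds; higher means more rescue of cells from virus-induced death.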 The method, boiled down:
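Screening measures cell viability in LACV-infected SH-SY5Y cultures. Compound was added before virus (0.01 MOI), and ATP was detected by luminescence 6 days later.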

The target of assay [4] is Calcium and integrin-binding protein 1 (Homo sapiens) (UniProt Q99828). The assay can be described thus: Primary qHTS for Identification of Calcium Integrin Binding Protein 1 (CIB1) Competitor (AID 1508620).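 Further: GST tagged CIB1 binding a fluorescein labelled alphaIIb integrin peptide tracer; top concentration of the series differs between compounds.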 The method, boiled down:
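Fluorescence polarization competition: GST-tagged CIB1 (1 uM final) preincubated with compound 15 min at room temperature, then FITC-labelled alphaIIb peptide (100 nM final) added. After 15 min at room temperature, polarization read at Ex 480/Em 540.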

Assay [5] in a line: Primary qHTS for small molecule stabilizers of the endoplasmic reticulum resident proteome: Secreted ER Calcium Modulated Protein (SERCaMP) assay (AID 1508630). Put shortly:
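The SH-SY5Y reporter protocol was run at 3 concentrations up to 38.3 uM (primary) or 11 concentrations (follow-up): 16 h compound, 100 nM thapsigargin for 4 h, then extracellular luciferase luminescence.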

Assay [6] can be described thus: A High-Content qHTS Against Drug Library for the Identification of Small Molecules that Inhibit DYT1 Early Onset Primary Dystonia-Associated Cell Pathology (AID 1645839; calls by dose curve; further: series mostly up to about 46 µM). The method, boiled down:
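Cells were seeded and left for 24 h, then dosed with compound alongside tetracycline induction of mutant EGFP-TorsinA. They were incubated for 48 h, fixed in 4% paraformaldehyde, permeabilized and imaged for mislocalization (%pathology) and cell count.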

For assay [7], the target named is Cytochrome P450 2D6 (Homo sapiens) (UniProt P10635). The assay is described as follows: Cytochrome P450 family 2 subfamily D member 6 (CYP2D6) small molecule antagonists: luciferase biochemical (cell-free) qHTS assay (AID 1645840; active means well fitted curve in the direction sought with a large enough effect in the repeat runs; an effect the other way counts as inactive or inconclusive; further: nearly all actives have a fitted effect of over 55% in size; further: potency means the concentration at half of the fitted maximal effect). Put shortly:
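P450-Glo CYP2D6 system: proluciferin substrate converted by enzyme to luciferin, read by luminescence proportional to activity. Enzyme-substrate mix with compound 10 min at room temperature, then NADPH regeneration 1 h before detection reagent.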

Assay [8] concerns the target Cytochrome P450 3A4 (Homo sapiens) (UniProt P08684). The assay is described as follows: Cytochrome P450 family 3 subfamily A member 4 (CYP3A4) small molecule antagonists: luciferase qHTS assay (AID 1645841; active means well fitted curve in the direction sought with a large enough effect in the repeat runs; an effect the other way counts as inactive or inconclusive; further: nearly all actives have a fitted effect of over 45% in size). The method, boiled down:
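P450-Glo CYP3A4 enzyme with proluciferin substrate preincubated 10 min with compound at room temperature, then NADPH regeneration 1 h. Luciferin detection reagent added for 20 min; luminescence recorded. Ketoconazole positive control.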

Assay [9] is described as follows: Primary qHTS for inhibitors of nuclear receptor binding SET domain protein 2 (NSD2) in an isogenic RCH-ACV NSD2 p.E1099K mutant (9B) (AID 1645876). Further: nearly all actives have a fitted effect of over 70% in size. Further: potency means the concentration at half of the fitted maximal effect.
Assay [10] can be described thus: Primary qHTS for inhibitors of nuclear receptor binding SET domain protein 2 (NSD2) in an RCH-ACV wild type WT cells (2C) (AID 1645877). Further: nearly all actives have a fitted effect of over 70% in size. Further: potency means the concentration at half of the fitted maximal effect.
In assay [11] the target is Cytochrome P450 2C9 (Homo sapiens) (UniProt P11712). The assay is described as follows: Cytochrome P450 family 2 subfamily C member 9 (CYP2C9) small molecule antagonists: luciferase biochemical (cell-free) qHTS assay (AID 1645842; active means well fitted curve in the direction sought with a large enough effect in the repeat runs; an effect the other way counts as inactive or inconclusive; further: series mostly up to about 57 µM; nearly all actives have a fitted effect of over 55% in size). The method, boiled down: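 P450-Glo CYP2C9 system: proluciferin substrate with enzyme in mix containing 0.4% BSA, 10 min at room temperature, then NADPH regeneration solution added and incubated 1 h at 37C. Detection reagent stopped reaction; luminescence read after 20 min as RLU.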
Cytochrome P450 2C9 (Homo sapiens), sequence (P11712 whole entry, looked up): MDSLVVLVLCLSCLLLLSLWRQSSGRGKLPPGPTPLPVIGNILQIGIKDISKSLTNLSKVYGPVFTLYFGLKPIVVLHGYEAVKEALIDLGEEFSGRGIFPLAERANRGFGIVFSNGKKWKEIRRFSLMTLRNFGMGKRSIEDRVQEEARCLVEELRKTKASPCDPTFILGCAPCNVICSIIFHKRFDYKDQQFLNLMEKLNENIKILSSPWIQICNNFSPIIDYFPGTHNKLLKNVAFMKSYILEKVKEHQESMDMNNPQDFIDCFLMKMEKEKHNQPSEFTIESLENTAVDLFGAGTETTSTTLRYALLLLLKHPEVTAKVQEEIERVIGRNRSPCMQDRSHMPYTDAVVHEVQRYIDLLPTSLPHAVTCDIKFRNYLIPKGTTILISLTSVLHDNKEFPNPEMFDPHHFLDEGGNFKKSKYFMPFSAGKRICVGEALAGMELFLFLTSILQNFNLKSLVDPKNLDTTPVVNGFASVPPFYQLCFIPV

Assay [12] is described as follows: Validation qHTS assay for inhibitors of Activation Induced Cytidine Deaminase (AID): UDG Counterscreen signal (AID 1347427). Further: potency means the concentration at half of the fitted maximal effect. Put shortly: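 Fluorescence at 560 nm excitation, 665 nm emission reports UDG signal after 250 mM NaOH (2x) addition and 30 min. Enzymes (AID 1 uM, UDG 2 U/mL, at 4/3x) preincubated 10 min with compound, then 4 h with 4x 250 nM DJC20/DJC23 substrate at room temperature.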

For assay [13], the target named is Calcium and integrin-binding protein 1 (Homo sapiens) (UniProt Q99828). The assay is described as follows: Validation qHTS for Identification of Calcium Integrin Binding protein 1 (CIB1) Competitor (AID 1508618). Put shortly:
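Displacement of FITC-alphaIIb peptide (100 nM) from CIB1-GST (1 uM) is monitored by polarization in quantitative HTS format; buffer carries 5 mM CaCl2 and 125 mM NaCl at pH 7.4, incubations are at room temperature.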

The target in assay [14] is Papain (Carica papaya) (UniProt P00784). The assay can be described thus: Primary qHTS assay for inhibitors of the protease papain (AID 1645873).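 Further: papain turnover of Z-FR-AMC read as the AMC fluorescence gain over 10 min; series mostly up to about 50 µM.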
Papain (Carica papaya), sequence (P00784 whole entry, looked up): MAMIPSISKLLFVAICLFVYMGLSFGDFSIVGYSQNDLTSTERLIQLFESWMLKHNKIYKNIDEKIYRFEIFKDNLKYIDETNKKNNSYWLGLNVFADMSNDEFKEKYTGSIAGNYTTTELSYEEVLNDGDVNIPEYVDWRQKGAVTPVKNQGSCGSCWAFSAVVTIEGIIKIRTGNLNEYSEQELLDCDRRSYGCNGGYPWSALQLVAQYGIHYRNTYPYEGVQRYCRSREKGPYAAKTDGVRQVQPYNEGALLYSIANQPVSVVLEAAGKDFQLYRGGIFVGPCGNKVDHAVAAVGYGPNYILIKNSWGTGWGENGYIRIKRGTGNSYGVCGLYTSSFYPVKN
Assay [15] deals with Rap guanine nucleotide exchange factor 3 (Homo sapiens) (UniProt O95398). The assay can be described thus: Confirmatory qHTS for antagonist of cAMP-regulated guanine nucleotide exchange factor 3 (EPAC1) (AID 1645880). Further: nearly all actives have a fitted effect of over 55% in size. Put shortly: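 Released BODIPY-GDP fluoresces less than Rap1-bound BODIPY-GDP; the signal is followed at 480/540 nm at 5-min intervals over 30 min, after 5 min at room temperature. Reactions contain 100 nM EPAC1, 250 nM RAP1B-BODIPY-GDP and 50 uM GDP; results are normalized to ATA and DMSO.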
Rap guanine nucleotide exchange factor 3 (Homo sapiens), sequence (O95398 whole entry, looked up): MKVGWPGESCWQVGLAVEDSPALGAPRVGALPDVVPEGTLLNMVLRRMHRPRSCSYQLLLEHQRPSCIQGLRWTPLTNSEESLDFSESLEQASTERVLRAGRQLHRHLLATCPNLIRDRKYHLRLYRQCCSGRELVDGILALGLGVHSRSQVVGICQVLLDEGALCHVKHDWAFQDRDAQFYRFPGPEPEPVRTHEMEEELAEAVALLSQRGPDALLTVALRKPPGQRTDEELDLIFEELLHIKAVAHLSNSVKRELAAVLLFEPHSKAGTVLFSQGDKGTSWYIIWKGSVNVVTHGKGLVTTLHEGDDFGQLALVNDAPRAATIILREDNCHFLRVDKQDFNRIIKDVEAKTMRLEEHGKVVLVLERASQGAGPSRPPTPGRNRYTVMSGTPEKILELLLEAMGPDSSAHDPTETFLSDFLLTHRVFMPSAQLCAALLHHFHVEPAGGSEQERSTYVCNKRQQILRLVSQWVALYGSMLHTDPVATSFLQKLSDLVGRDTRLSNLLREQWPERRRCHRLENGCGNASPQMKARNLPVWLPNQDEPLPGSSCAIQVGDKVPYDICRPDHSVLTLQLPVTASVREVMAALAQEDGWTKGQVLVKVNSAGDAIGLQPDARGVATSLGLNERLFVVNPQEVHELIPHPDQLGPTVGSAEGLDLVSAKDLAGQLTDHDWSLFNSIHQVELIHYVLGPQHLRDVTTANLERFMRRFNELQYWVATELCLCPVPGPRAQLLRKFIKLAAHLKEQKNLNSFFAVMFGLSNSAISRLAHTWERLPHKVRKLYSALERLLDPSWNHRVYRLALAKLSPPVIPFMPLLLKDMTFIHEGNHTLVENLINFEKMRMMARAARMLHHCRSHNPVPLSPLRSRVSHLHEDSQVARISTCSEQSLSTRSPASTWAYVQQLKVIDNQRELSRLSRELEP

Calcium and integrin-binding protein 1 (Homo sapiens), sequence (Q99828 whole entry, looked up): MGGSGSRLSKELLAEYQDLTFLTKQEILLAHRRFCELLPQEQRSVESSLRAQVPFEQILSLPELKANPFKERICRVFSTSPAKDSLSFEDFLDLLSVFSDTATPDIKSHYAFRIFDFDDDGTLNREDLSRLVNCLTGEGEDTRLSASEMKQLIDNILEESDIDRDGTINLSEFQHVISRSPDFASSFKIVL
Cytochrome P450 2D6 (Homo sapiens), sequence (P10635 whole entry, looked up): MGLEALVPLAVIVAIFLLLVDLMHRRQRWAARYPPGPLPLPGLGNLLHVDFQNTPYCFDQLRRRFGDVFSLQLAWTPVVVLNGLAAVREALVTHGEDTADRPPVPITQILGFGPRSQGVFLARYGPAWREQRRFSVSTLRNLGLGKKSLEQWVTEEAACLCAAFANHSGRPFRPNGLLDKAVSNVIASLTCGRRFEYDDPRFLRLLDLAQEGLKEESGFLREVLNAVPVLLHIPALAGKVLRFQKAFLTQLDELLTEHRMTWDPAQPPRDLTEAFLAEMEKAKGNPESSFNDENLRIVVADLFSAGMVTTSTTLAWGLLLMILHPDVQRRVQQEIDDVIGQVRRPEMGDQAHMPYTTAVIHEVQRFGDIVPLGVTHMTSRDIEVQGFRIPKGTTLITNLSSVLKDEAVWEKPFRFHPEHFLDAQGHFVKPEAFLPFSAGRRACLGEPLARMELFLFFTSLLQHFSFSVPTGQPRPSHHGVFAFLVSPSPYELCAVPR
Cytochrome P450 3A4 (Homo sapiens), sequence (P08684 whole entry, looked up): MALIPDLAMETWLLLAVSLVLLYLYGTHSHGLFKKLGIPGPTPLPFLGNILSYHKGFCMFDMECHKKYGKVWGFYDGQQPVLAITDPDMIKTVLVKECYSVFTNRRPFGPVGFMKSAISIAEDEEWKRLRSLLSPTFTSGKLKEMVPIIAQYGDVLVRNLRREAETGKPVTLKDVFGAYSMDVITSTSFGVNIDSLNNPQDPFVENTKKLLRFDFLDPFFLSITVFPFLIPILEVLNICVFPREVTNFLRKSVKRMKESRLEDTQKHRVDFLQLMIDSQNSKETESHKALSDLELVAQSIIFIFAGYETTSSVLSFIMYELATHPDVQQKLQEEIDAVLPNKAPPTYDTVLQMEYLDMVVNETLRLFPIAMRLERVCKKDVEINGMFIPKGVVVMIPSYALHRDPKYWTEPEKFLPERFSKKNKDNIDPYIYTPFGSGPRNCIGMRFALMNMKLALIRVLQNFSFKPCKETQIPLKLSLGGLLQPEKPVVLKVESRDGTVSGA

For the compound `Cc1ccc(C)c(OCCCC(C)(C)C(=O)O)c1`, the Potency result in assay [1], in [3], in [4], in assay [5], in [6] and in assay [7] was “inactive” each time. Further, the Potency result in assay [9] and in assay [10] was “inactive” throughout. Further, the compound was classed as inactive in assay [2] and in [8].

Regarding `CCOC(=O)c1c(C)n(C)c2ccc(O)cc12`, the Potency result in [1], in [3], in [4], in assay [5], in assay [6] and in assay [11] was “inactive” each time. Also, the Potency entry in assay [9] and in assay [10] was “inactive” each time. For the same compound, the result in assay [2] was inactive.

`Cc1nc2n(c(=O)c1CCN1CCC(c3noc4cc(F)ccc34)CC1)CCCC2`: the Potency entry in assay [1], in [3], in assay [4], in assay [5], in assay [6] and in [11] was “inactive” throughout. Also, the Potency result in assay [9] and in [10] was “inactive” each time. Moreover, in assay [2], the call was inactive. In addition, the Potency in assay [7] was 2.75 µM (active).

For the compound `Oc1ccc(OCc2ccccc2)cc1`, the Potency result in assay [1], in [3], in assay [4], in assay [5] and in assay [6] was “inactive” throughout. Also, the call in assay [2] was inactive. The Potency in [7] is 15.5 µM (active); in [9] it was “inactive and 2.63 µM (active)”; in [10], “inactive and 4.68 µM (active)”.

On to `NNc1nncc2ccccc12`, for which the Potency entry in [1], in [3], in assay [4], in [5], in [6] and in [7] was “inactive” each time. For the same compound, the Potency entry in assay [11], in assay [14], in assay [9] and in [10] was “inactive” throughout. Further, the compound was classed as inactive in [2] and in [13]. Also, the Potency in [12] is 39.8 µM (active).

`C=CCc1cc(OC)c(O)c(C(=O)NCCO)c1`: the Potency entry in [1], in assay [3], in [4], in assay [5], in [6] and in [7] was “inactive” in each case. In addition, the Potency entry in [11] is “inactive”.

For the compound `Clc1ccc(C(Cn2ccnc2)OCc2c(Cl)cccc2Cl)c(Cl)c1` (stereo unspecified), the Potency result in assay [1], in assay [3], in assay [4], in assay [5] and in assay [15] was “inactive” each time. For the same compound, in assay [2], the outcome was inactive. The Potency in [9] is 21.1 µM (active) and 18.6 µM (active); in [10], 21.1 µM (active) and 18.6 µM (active).

On to `CCC[C@@H]1C[C@@H](C(=O)N[C@@H]([C@H]2O[C@H](SC)[C@H](O)[C@@H](O)[C@H]2O)[C@@H](C)O)N(C)C1`, for which the Potency result in assay [1], in assay [3], in assay [4], in assay [5], in [6] and in assay [7] was “inactive” each time. Further, the Potency result in [11] is “inactive”. In addition, the outcome in [2] and in [8] was inactive.

For `CNC[C@H](O)c1ccc(O)c(O)c1`, the Potency result in assay [1], in assay [12], in assay [3], in assay [4], in [5] and in [6] was “inactive” in each case. Besides, the Potency result in assay [11], in assay [14], in assay [9] and in assay [10] was “inactive” throughout. Also, the result in assay [13] was inactive.

(Values after PubChem BioAssay (NCATS).)
